Measured values from the supplement of paper PMC11732987, “Enantioselective OTUD7B fragment discovery through chemoproteomics screening and high-throughput optimisation” (Communications Chemistry, 2025).

Assays:
Test in all cases: log2 ratio of Biotin-Ahx-Ub-VS probe labelling (fragment/DMSO); higher = less target engagement (more negative = stronger competition), active = hit call of the paper (q ≤ 0.05, log2 ratio ≤ -1)
Conditions in all cases: compound concentration: 200 uM; treatment time: 3 h
USP42 = target: T1, USP42 (UniProt Q9H9J4)
T1 sequence (whole entry): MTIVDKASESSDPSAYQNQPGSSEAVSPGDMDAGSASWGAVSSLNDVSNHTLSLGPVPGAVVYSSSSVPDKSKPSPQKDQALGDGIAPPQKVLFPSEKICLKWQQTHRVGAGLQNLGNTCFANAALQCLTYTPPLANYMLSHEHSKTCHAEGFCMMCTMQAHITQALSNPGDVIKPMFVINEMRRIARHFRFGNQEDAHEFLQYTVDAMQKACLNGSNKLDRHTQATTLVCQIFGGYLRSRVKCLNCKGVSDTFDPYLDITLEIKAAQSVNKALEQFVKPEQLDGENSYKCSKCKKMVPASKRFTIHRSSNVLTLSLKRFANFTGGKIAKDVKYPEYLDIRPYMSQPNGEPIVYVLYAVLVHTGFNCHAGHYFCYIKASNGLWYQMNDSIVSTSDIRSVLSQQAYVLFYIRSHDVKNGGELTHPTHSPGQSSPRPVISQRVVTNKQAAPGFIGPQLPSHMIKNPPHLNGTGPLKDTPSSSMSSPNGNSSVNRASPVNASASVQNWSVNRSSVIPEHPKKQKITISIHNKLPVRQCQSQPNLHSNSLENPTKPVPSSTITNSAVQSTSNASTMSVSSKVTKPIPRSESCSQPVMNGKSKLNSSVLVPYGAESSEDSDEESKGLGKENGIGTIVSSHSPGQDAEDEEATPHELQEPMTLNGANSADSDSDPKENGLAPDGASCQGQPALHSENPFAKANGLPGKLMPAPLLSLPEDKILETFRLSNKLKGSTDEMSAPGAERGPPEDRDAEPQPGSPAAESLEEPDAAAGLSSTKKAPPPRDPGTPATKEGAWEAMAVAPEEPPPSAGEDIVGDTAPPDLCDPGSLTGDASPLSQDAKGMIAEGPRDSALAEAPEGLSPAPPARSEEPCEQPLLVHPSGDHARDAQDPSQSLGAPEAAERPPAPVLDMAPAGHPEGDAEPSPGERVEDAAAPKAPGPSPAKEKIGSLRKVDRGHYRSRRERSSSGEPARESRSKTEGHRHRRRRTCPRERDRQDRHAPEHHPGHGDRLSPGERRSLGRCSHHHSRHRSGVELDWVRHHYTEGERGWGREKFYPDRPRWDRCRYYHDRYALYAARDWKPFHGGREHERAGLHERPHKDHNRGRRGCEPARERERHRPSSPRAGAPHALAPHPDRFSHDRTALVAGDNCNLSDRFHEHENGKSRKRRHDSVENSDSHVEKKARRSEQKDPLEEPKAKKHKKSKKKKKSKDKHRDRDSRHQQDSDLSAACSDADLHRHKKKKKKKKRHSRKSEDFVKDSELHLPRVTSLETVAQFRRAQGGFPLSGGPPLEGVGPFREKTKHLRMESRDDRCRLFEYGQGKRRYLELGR
Procedure, shortened: (§1)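 HEK293T lysate in Tris/CHAPS/IGEPAL buffer with protease inhibitors (495 µg per sample) was given fragment at 200 µM or vehicle for 3 h, in triplicate. It then received Biotin-Ahx-Ub-VS at 0.5 µM final for 1 h. Labelled DUBs were NeutrAvidin-enriched, digested with LysC and trypsin, and run by diaPASEF LC-MS/MS. Values are average log2 fragment/vehicle ratios by unpaired t-test on global-median-normalised Spectronaut quantities of proteins with ≥2 unique peptides.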

USP46 = USP46 (UniProt P62068)
Sequence of USP46 (P62068 whole entry): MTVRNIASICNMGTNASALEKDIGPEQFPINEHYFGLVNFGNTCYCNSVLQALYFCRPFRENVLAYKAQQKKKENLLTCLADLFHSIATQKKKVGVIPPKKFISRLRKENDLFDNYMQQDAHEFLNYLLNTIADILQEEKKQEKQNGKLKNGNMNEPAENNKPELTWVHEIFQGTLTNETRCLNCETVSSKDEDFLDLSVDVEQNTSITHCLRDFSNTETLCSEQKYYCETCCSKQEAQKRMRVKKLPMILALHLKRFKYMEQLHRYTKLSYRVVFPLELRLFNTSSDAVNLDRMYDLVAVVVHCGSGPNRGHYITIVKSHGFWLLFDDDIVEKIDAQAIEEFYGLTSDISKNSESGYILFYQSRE
Procedure, shortened: as §1

USP47 = target: T2, USP47 (UniProt Q96K76)
T2 sequence (whole entry): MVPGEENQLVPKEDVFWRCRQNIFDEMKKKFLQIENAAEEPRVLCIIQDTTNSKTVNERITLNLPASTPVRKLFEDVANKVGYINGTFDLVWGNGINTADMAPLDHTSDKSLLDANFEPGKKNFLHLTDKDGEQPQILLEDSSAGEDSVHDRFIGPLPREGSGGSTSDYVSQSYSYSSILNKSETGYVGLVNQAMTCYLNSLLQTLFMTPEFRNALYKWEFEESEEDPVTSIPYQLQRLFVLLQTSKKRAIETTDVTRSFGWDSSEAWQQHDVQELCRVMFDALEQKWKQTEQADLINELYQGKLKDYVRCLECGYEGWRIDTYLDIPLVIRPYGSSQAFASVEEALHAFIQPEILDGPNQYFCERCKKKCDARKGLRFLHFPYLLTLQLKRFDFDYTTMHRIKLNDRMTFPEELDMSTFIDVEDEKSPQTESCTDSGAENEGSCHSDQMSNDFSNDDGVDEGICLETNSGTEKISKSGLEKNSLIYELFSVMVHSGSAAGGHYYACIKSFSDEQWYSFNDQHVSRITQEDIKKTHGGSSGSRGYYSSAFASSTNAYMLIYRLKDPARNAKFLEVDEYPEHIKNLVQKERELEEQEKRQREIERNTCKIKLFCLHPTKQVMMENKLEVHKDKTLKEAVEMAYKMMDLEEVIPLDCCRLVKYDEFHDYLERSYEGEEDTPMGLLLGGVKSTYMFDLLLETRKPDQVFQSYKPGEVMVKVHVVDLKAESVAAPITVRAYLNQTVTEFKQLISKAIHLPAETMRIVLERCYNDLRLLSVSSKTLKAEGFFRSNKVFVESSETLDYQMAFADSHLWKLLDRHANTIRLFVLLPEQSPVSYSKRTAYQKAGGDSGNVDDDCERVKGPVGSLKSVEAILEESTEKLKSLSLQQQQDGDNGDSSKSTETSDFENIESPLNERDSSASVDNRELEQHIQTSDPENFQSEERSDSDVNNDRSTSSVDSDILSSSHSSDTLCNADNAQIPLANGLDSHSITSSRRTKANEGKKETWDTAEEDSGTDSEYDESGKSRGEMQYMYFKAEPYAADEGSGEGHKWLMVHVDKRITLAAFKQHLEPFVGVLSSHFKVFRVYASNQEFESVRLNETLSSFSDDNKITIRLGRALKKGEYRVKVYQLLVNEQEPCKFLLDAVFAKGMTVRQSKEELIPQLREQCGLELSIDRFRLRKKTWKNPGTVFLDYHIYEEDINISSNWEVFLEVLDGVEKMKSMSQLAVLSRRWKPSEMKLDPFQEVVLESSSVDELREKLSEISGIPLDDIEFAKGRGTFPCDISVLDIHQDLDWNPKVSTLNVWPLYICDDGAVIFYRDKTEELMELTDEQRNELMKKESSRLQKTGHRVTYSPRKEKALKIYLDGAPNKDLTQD
Procedure, shortened: as §1

USP48 = target: T3, USP48 (UniProt Q86UV5)
T3 sequence (whole entry): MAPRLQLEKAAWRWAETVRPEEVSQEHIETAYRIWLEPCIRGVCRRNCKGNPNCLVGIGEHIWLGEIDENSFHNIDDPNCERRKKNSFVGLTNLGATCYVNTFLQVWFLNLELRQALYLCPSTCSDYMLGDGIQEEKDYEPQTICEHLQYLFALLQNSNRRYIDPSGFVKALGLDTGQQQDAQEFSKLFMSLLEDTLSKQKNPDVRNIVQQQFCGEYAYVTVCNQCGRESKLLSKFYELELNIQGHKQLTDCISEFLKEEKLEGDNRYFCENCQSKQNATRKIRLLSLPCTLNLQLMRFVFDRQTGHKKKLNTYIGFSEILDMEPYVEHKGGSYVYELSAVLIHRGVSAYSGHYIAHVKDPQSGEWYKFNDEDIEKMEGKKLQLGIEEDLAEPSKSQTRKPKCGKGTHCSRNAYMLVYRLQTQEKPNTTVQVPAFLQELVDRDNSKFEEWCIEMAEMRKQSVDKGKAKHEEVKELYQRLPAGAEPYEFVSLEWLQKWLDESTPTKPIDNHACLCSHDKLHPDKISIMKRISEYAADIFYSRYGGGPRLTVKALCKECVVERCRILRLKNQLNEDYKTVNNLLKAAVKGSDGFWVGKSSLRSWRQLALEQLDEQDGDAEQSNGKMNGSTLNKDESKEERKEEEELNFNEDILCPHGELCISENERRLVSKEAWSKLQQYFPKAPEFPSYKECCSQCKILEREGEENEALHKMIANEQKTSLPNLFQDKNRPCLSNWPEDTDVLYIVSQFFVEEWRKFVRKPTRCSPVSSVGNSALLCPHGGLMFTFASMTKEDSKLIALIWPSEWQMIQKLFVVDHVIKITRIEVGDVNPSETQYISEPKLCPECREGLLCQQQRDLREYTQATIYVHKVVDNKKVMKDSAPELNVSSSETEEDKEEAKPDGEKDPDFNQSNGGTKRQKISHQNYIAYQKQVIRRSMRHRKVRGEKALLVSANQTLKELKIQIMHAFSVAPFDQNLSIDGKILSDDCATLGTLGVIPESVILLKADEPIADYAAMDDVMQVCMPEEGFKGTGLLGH
Procedure, shortened: as §1

USP5 = target: T4, USP5 (UniProt P45974)
T4 sequence (whole entry): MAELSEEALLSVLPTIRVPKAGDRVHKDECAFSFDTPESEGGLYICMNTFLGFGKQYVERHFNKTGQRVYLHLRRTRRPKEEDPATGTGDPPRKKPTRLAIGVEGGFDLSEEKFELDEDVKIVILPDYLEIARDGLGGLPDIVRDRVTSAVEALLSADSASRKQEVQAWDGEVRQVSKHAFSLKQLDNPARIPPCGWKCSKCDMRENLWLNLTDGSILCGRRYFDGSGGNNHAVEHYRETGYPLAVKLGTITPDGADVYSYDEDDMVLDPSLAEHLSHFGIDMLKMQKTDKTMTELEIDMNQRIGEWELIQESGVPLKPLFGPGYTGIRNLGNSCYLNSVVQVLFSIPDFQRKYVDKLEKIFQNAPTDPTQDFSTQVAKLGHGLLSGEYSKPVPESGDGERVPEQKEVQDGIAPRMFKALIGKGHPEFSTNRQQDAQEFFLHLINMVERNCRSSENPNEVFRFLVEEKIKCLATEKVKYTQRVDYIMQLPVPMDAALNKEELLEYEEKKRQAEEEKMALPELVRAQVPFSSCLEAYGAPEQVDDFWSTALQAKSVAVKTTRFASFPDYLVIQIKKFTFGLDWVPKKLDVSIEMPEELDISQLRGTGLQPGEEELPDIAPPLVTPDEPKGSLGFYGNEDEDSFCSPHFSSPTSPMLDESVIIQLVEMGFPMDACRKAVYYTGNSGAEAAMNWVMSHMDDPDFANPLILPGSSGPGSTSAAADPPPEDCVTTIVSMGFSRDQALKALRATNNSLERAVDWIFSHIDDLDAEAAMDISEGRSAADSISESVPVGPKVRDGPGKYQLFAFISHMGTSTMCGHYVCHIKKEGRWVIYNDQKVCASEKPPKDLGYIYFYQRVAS
Procedure, shortened: as §1

USP54 = USP54 (UniProt Q70EL1)
Sequence of USP54 (Q70EL1 whole entry): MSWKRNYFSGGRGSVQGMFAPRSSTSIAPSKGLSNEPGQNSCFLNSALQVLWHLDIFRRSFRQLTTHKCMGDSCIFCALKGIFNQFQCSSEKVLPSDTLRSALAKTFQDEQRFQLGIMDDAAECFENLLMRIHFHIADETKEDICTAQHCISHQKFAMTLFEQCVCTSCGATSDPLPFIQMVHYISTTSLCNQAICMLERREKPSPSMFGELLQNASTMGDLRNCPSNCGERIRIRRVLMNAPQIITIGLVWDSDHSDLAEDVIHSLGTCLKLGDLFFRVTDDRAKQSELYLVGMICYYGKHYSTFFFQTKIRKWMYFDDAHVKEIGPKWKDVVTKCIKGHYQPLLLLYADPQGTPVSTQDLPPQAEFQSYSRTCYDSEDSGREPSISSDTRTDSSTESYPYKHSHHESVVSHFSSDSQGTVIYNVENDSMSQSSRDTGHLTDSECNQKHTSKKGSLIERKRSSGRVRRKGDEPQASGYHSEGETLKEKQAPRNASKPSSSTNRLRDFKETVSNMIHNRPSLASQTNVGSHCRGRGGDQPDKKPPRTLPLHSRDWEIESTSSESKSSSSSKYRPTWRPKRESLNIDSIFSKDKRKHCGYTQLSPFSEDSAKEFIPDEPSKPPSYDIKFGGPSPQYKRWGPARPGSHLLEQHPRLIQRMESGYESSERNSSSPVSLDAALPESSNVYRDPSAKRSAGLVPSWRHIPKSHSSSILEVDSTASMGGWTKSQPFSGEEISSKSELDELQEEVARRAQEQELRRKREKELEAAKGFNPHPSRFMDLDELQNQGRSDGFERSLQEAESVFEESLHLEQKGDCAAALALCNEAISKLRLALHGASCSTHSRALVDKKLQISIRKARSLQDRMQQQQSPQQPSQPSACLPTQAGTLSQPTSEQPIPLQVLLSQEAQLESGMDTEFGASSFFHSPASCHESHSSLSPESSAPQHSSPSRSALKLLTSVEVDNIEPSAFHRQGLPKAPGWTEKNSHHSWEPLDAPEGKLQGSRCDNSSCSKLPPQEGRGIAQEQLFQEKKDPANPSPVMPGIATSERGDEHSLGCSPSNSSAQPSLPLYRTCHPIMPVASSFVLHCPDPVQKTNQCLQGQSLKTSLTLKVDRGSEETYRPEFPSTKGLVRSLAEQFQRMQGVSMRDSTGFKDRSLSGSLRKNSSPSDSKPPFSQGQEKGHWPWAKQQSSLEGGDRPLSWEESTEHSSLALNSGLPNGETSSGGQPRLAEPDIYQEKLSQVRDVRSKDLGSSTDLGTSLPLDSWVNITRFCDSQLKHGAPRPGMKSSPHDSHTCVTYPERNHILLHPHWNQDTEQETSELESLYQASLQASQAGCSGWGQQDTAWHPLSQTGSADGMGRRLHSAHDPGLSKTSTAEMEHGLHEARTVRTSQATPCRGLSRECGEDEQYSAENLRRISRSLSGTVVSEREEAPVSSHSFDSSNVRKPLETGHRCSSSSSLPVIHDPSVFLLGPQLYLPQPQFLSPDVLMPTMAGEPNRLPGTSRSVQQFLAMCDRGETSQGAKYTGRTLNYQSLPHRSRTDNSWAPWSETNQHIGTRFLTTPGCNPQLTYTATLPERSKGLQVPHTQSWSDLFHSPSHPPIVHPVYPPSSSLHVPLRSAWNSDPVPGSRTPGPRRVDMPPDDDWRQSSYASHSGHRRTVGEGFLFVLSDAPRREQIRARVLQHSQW
Procedure, shortened: as §1

USP7 = USP7 (UniProt Q93009)
Sequence of USP7 (Q93009 whole entry, looked up): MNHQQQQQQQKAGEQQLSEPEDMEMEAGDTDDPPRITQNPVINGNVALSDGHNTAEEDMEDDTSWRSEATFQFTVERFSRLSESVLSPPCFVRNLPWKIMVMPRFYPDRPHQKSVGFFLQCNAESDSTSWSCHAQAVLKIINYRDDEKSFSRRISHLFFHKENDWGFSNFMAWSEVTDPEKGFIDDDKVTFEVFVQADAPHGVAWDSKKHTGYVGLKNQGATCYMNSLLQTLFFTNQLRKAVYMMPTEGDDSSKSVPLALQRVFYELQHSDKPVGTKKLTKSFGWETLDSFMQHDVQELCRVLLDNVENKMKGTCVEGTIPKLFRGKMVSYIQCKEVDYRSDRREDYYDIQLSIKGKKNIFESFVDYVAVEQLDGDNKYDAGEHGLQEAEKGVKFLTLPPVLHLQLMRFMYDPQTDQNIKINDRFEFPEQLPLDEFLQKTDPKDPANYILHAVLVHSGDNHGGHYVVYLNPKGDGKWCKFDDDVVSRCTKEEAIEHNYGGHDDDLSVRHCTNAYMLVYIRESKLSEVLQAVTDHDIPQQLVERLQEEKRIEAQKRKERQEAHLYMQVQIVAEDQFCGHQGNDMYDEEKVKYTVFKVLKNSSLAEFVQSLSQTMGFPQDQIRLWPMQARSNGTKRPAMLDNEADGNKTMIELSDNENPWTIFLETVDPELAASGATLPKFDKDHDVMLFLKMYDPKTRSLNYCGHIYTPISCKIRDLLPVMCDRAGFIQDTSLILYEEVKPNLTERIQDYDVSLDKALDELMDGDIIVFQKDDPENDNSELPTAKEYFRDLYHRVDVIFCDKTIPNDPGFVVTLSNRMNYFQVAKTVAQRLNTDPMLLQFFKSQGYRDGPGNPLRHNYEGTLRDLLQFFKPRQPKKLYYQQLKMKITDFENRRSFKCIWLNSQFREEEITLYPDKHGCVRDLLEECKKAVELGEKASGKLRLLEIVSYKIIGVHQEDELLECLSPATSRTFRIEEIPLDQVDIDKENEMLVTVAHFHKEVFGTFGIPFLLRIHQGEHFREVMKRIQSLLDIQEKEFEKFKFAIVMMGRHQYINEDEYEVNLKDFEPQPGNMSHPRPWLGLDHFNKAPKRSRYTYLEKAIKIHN
Procedure, shortened: as §1

USP8 = target: T5, USP8 (UniProt P40818)
T5 sequence (whole entry): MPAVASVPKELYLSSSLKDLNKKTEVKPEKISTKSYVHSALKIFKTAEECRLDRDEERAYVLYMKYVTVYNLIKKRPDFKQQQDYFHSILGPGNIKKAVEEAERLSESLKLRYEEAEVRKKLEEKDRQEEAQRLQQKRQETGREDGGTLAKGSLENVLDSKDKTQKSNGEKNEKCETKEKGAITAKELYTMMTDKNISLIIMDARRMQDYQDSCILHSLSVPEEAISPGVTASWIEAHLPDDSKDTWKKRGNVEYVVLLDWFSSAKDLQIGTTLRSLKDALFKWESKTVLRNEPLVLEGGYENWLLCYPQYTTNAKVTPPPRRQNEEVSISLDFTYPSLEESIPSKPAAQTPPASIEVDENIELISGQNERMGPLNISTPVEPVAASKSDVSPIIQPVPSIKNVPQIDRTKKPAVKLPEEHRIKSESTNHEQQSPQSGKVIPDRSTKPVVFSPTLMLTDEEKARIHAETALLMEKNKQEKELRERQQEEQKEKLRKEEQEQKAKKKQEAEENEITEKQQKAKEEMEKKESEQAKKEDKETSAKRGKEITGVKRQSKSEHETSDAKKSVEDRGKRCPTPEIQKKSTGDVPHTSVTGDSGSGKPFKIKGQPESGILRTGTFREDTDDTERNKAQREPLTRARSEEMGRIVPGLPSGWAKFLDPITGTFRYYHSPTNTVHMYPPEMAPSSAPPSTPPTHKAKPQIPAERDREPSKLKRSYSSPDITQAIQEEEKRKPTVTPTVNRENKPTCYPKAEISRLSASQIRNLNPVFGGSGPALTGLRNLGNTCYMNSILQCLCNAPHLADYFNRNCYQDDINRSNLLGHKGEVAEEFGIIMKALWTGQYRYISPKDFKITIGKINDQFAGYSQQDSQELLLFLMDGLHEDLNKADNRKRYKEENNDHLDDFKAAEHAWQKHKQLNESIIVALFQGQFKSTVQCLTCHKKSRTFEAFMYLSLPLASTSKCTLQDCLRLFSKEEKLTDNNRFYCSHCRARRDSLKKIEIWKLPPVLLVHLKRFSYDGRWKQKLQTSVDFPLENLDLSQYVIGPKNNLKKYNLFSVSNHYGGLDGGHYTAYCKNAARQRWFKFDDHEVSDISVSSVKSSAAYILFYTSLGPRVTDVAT
Procedure, shortened: as §1

USP9X = USP9X (UniProt Q93008)
Procedure, shortened: as §1

UniProt O00487 = target: UniProt O00487
Sequence of UniProt O00487 (O00487 whole entry): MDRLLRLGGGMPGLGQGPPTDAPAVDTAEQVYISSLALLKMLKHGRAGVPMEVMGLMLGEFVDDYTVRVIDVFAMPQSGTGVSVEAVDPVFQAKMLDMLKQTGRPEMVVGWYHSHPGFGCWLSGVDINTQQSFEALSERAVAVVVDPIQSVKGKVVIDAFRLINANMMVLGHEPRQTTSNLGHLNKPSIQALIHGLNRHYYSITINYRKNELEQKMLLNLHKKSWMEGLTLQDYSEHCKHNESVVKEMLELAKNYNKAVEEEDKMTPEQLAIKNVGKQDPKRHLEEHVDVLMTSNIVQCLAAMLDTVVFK
Procedure, shortened: as §1

Measured: log2 ratio of Biotin-Ahx-Ub-VS probe labelling

CNC(=O)C1CCN(C(=O)CCl)CC1
inactive: USP42 0.308 | USP46 0.0795 | USP47 0.356 | USP48 -0.0361 | USP5 -0.203 | USP54 0.32 | USP7 -0.171 | USP8 -0.00406 | USP9X -0.107 | UniProt O00487 0.144
